# The panel holds about 83,000 compounds, 20% with a hit somewhere; the sample as a whole holds those more often.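 Percent growth is the endpoint: 0 to 100 indicates growth inhibition (40 means 60% inhibition), 0 means no net growth, and negative values indicate cell death.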 Unmarked numbers belong to inactive results. Activity calls are given as the source filed them. Rule for the calls: active = growth percent below 10; inactive = the rest.
# Tests used:
# Experiment in all cases: NCI-60 one-dose screen, 48 h (100 = growth as untreated, 0 = no growth, -100 = all killed)
# Settings in all cases: 10 µM unless noted
# NCI-H23 lung = tested on: NCI-H23 lung
# NCI-H226 lung = tested on: NCI-H226 lung
# HOP-62 NSCLC = tested on: HOP-62 NSCLC
# NCI-H460 lung = tested on: NCI-H460 lung
# NCI-H522 lung = tested on: NCI-H522 lung
# A549/ATCC NSCLC = tested on: A549/ATCC NSCLC
# 786-0 renal = tested on: 786-0 renal
# COLO 205 colon = tested on: COLO 205 colon
# DU-145 prostate = tested on: DU-145 prostate
# K-562 leukemia = tested on: K-562 leukemia
# MALME-3M melanoma = tested on: MALME-3M melanoma
# MDA-MB-231 breast = tested on: MDA-MB-231 breast
# RXF 393 renal = tested on: RXF 393 renal
# SF-268 CNS = tested on: SF-268 CNS
# SF-295 CNS = tested on: SF-295 CNS
# SF-539 CNS = tested on: SF-539 CNS
# UACC-257 melanoma = tested on: UACC-257 melanoma
# M14 melanoma = tested on: M14 melanoma
# NCI-H322M lung = tested on: NCI-H322M lung
# HOP-92 NSCLC = tested on: HOP-92 NSCLC
Compound,growth (NCI-H23 lung),growth (NCI-H226 lung),growth (HOP-62 NSCLC),growth (NCI-H460 lung),growth (NCI-H522 lung),growth (A549/ATCC NSCLC) [%],growth (786-0 renal),growth (COLO 205 colon),growth (DU-145 prostate),growth (K-562 leukemia),growth (MALME-3M melanoma),growth (MDA-MB-231 breast),growth (RXF 393 renal),growth (SF-268 CNS),growth (SF-295 CNS),growth (SF-539 CNS),growth (UACC-257 melanoma),growth (M14 melanoma),growth (NCI-H322M lung) [%],growth (HOP-92 NSCLC) [%]
CCN(CC)CC(=O)Nc1c(C)cc(C(=O)NN)cc1C,94.8%,99.7%,88.5%,105%,105%,106,106%,95.4%,96.8%,94.9%,73.9%,103%,110%,93.9%,105%,100%,100%,96.2%,–,–
C#CCO[C@H]1CC[C@H](OCC#C)[C@@H]2[C@H]1[C@H]1C[C@@H]3[C@@]4(C)CCC[C@@](C)(C(=O)OC)[C@@H]4CC[C@@]23C=C1C(C)C,64.3%,81.7%,77.5%,–,–,57.1,-23.5% (active),–,94.3%,79.7%,-41.7% (active),65%,94.9%,81.1%,92.7%,70.9%,56%,93.8%,88.5,–
COc1ccc2nc(-c3ccc(-c4noc(-c5ccc(Cl)cc5)n4)cc3)[nH]c2c1,63.7%,93.4%,97.4%,79.1%,88.6%,72.8,98.5%,67.8%,48%,45.1%,37.1%,75.6%,103%,63.4%,87.5%,77.2%,74.5%,–,–,–
CN(C)N1C(=O)c2c(Cl)c(Cl)c(Cl)c(Cl)c2C1=O,96.9%,103%,108%,110%,–,104,103%,111%,120%,98.4%,123%,115%,112%,106%,123%,118%,104%,101%,–,–
Cc1ccccc1NC(=O)c1sc2nc3c(cc2c1N)C(=O)CCC3,50.6%,65.8%,38.2%,15.3%,–,37.6,51.6%,6.12% (active),18.3%,22.1%,66.5%,61.6%,-10.4% (active),65.4%,57.2%,27.6%,61%,41.5%,–,–
CNC(=O)c1c(NC(=O)c2ccc(C(C)C)cc2)sc2c1CCC(=O)C2,-1.47% (active),-24.5% (active),12%,7.34% (active),–,15.9,13%,-70.3% (active),23.4%,1.86% (active),-45.3% (active),-55.9% (active),-32.9% (active),15.3%,-29.4% (active),-63.7% (active),1.16% (active),-39.4% (active),–,–
C[N+](C)(C)CCCCCCCCCC[N+](C)(C)C,88.7%,95.6%,96.2%,98.2%,–,103,109%,–,–,–,93%,83.6%,101%,98.2%,113%,119%,107%,–,–,103
ClC1(Cl)C2CCCCCCC21 (stereo not given),107%,103%,108%,107%,84.5%,98.2,94.9%,129%,121%,97.8%,107%,122%,117%,112%,101%,117%,106%,98.7%,–,–
O=C(Nc1ccncc1)C(=O)c1cn(S(=O)(=O)c2cccc(Cl)c2F)c2ccccc12,63.7%,75%,89.6%,90%,35.2%,82.8,77.3%,106%,96.9%,23.9%,53.7%,78.2%,92.5%,80.6%,67.9%,83.2%,89.6%,59.2%,–,–
CCOC(=O)Cn1c(-c2nonc2NC(=O)c2ccccc2F)nc2ccccc21,76.2%,62.3%,73.2%,10.2%,47.6%,24,46.4%,60.1%,53.2%,31.3%,77.4%,62.8%,64.7%,50%,8.34% (active),44.7%,72.1%,61.5%,–,–
Cn1c(-c2ccccc2)cc(=O)n1-c1ccccc1,96%,102%,108%,117%,107%,102,107%,121%,120%,110%,113%,100%,115%,112%,122%,101%,97.4%,110%,–,–
CC(C)CCC(=O)[C@@H](C)[C@H]1[C@@H](OC2OCC(O)C(O)C2NS(C)(=O)=O)C[C@H]2[C@@H]3CC=C4C[C@@H](O)CC[C@]4(C)[C@H]3CC[C@]12C (stereo not given in full),56.8%,52.4%,8.62% (active),12.1%,20.7%,33.4,-32% (active),–,49%,2.65% (active),8.83% (active),43.8%,-65.1% (active),9.17% (active),-60.9% (active),-41.2% (active),-42.8% (active),-53.1% (active),–,–
CCn1c(Cc2ccccc2Nc2c(Cl)cccc2Cl)nnc1SCC(=O)Nc1ccccc1C(F)(F)F,89.7%,82.3%,98.1%,95.8%,–,76.8,92%,99.1%,103%,72.5%,100%,84.8%,94.6%,100%,90.6%,106%,101%,92.2%,–,–
CCN(CC)CCNC(=O)n1cc(-c2ccncc2)c(-c2cc(Cl)cc(OC)c2)n1,80.1%,38.7%,35.9%,97.9%,92.3%,49.5,71.5%,46.2%,81.3%,66.7%,111%,82.8%,61.8%,73.9%,80.3%,44%,89.4%,108%,–,–
COc1cccc(/C(C)=N/NC(=O)CSc2nc3ccccc3c(=O)n2CCc2ccc(S(N)(=O)=O)cc2)c1,31.6%,89.1%,35%,-53.2% (active),42.2%,15.6,-26.9% (active),42.9%,18.4%,32%,-15.2% (active),-25.5% (active),57.9%,36.1%,44%,-18.1% (active),45.2%,27.3%,–,–
O=C(O/C(=C/c1ccccc1)C(F)(F)F)c1ccccc1,109%,102%,105%,117%,105%,101,107%,–,102%,101%,118%,95%,108%,96%,114%,103%,101%,107%,–,–
COc1ccccc1CNCCCN1C(=O)c2ccc3c4c(ccc(c24)C1=O)C(=O)N(CCCCNCCCN)C3=O,-41.7% (active),62.6%,40.1%,-38.5% (active),-78.4% (active),33,40%,-83.7% (active),-72.6% (active),–,-95.6% (active),9.1% (active),-4.56% (active),2.12% (active),54.8%,-61.1% (active),-95% (active),-49.3% (active),–,–
O=c1c2cc(Cl)ccc2oc2ccc(OCCCCCN3CCCCC3)cc12,75.1%,86.7%,88.9%,10.2%,36.2%,32.3,35.4%,10.6%,74.6%,2.44% (active),74.9%,46.1%,60.9%,73.1%,75.5%,58.3%,-26.2% (active),-67.4% (active),–,–
